Molecules are shown by their SMILES. About 83,000 compounds went through this panel and 20% of them were active in at least one assay; those are over-represented in the sample as a whole.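 Percent growth is the endpoint: 0 to 100 indicates growth inhibition (40 means 60% inhibition), 0 means no net growth, and negative values indicate cell death.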 Values without a mark were called inactive. Activity calls are given as the source filed them. The calls were made as follows: active = growth percent below 10; inactive = the rest.

The test system of the assay is SF-539 CNS. Kind of assay: NCI-60 one-dose screen, 48 h (100 = growth as untreated, 0 = no growth, -100 = all killed). The note with it: 10 µM.
Consider `CCOC(=O)c1sc2ncnc(Nc3ccc4c(cnn4C(=O)Nc4ccccc4)c3)c2c1C`, for which the growth is 19.2%. In the case of `CCOC(=O)c1cc(C(=O)c2ccc(Cl)cc2)n2ccc(-c3cc[n+](CC(=O)c4ccc(OC)cc4)cc3)cc12` it was 89.5%; in that of `CC(CN(C)C)Oc1ccc(OC(C)CN(C)C)c2c1C(=O)c1ccccc1C2=O` (stereo unspecified), 51%. In the case of `N#Cc1c(-c2ccc(Cl)cc2)n(O)c2ccccc12` it was -10.1% (active). Then `C=CCN(CC=C)C(=O)[C@H](CC)[C@@H]1CC[C@@H](C)[C@@H]([C@H](C)[C@@H](O)[C@@H](C)C(=O)[C@H](CC)C2O[C@]3(C=CC(=O)[C@]4(CC[C@@](C)([C@H]5CC[C@](O)(CC)[C@H](C)O5)O4)O3)[C@H](C)C[C@@H]2C)O1` (stereo partly specified), with 53.2%; and `COc1cc(C2C(C#N)=C(N)Oc3cc(O)ccc32)cc(OC)c1OC` (stereo unspecified), with 4.64% (active); and `O=C(CI)OCC(COC(=O)CI)OC(=O)CI`, with 114%. Turning to `Cc1ccc(C(=O)C2C(=O)C3CCC2C3)cc1` (stereo unspecified), the growth is 106%. With `CCc1ccc(C2=NN(c3ccc(S(C)(=O)=O)cc3)C(=O)CC2)cc1`, the growth was 15.1%. Then `CC(C)(C)c1ccc(S(=O)(=O)Oc2ccc(NC(=O)C3CCCCC3)cc2)cc1`, with 73.2%. Then `N#CC1=CC2CN(Cc3ccccc3)C1C1C(=O)N(c3ccccc3)C(=O)C21` (stereo unspecified), with 98.5%; and `CN(C)CCCOc1ccccc1NC1=C(Cl)C(=O)C(Nc2ccccc2OCCCN(C)C)=C(Cl)C1=O`, with -96.6% (active); and `CCOC(=O)c1cc(C(=O)c2cc(OC)c(OC)c(OC)c2)n2c1ccc1c3cccnc3ccc12`, with 55.5%. Then `COc1cc2cc(Oc3ccc(NC(=O)c4ccccc4)cc3)c(C)nc2cc1OC`, with 97.6%; and `COC(=O)c1cc2oc(/C=C3/SC(=S)N(N)C3=O)cc2n1Cc1ccccc1`, with 44.7%; and `CC[C@@H](C(=O)[C@@H](C)[C@@H](O)[C@H](C)[C@@H]1O[C@@H]([C@@H](CC)C(=O)N(CC)CC)CC[C@@H]1C)C1O[C@]2(C=CC(=O)[C@]3(CC[C@@](C)([C@H]4CC[C@](O)(CC)[C@H](C)O4)O3)O2)[C@H](C)C[C@@H]1C` (stereo partly specified), with 44.8%.

On to `Cc1ccc(N=Nc2ccccc2)cc1`, for which the growth was 100%.

In the case of `COc1cc(-c2nn(-c3cccc(NC(=O)CCNc4ccc(N5CCOCC5)cc4)c3)cc2-c2ccncc2)ccc1Cl`, the growth is 29.1%. Take `O=c1oc2c(cc1-c1ccc(F)cc1)C(O)Oc1ccccc1-2` (stereo unspecified): the growth was 74.4%. Then `CCOC(=O)c1cc(C(=O)c2cc(OC)c(OC)c(OC)c2)n2ccc(-c3cc[n+](CC(=O)c4cc(OC)c(OC)c(OC)c4)cc3)cc12`, with 30.4%. In the case of `CC(CN(C)C)Oc1ccccc1NC1=C(Cl)C(=O)C(Nc2ccccc2OC(C)CN(C)C)=C(Cl)C1=O` (stereo unspecified) it was -98% (active). Then `O=C(CCCSc1nc(-c2ccc(Cl)cc2)cc(-c2ccc(Cl)cc2)n1)NO`, with -23% (active). For `CC[C@@H]1NC(=O)[C@H]([C@H](O)[C@H](C)C/C=C/c2ccc(CN3C(=O)CCCC3=O)cc2)N(C)C(=O)[C@H](C(C)C)N(C)C(=O)[C@H](CC(C)C)N(C)C(=O)[C@H](CC(C)C)N(C)C(=O)[C@@H](C)NC(=O)[C@H](C)NC(=O)[C@H](CC(C)C)N(C)C(=O)[C@H](C(C)C)NC(=O)[C@H](CC(C)C)N(C)C(=O)CN(C)C1=O`, the growth is 23.7%.

Turning to `CCNc1nc(C(F)(F)F)nc2c1sc(=S)n2-c1ccccc1`, the growth was 101%. For the compound `COc1cc2c3c(n(C4CCN(C)CC4)c(=O)c2cc1OC)-c1cc2c(cc1C3=O)OCO2`, the growth was -55.5% (active). Regarding `Cc1cc(C)nc(NS(=O)(=O)c2ccc(Nc3nc4nc(NCc5ccccc5)nc(-c5ccc(O)cc5)c4c(=O)[nH]3)cc2)n1`, the growth is 39.9%.

Take `Oc1ccc(/C=N/N=C2c3ccccc3-c3ccccc32)c(O)c1`: the growth was 89.1%. In the case of `CN1CCN(CC(=O)Nc2cccc(-n3cc(-c4ccncc4)c(-c4ccc(Cl)c(O)c4)n3)c2)CC1` it was 0.848% (active).

On to `CNS(=O)(=O)Oc1ccc(-c2ccc3occc3c2)cc1`, for which the growth is 98.1%. In the case of `Cc1n[nH]c(C)c1N=Nc1cccc2c1C(=O)c1ccccc1C2=O` it was 90.3%. On to `Clc1ccc(C2=NN=C3C(Cc4ccccc4)=Nc4ccccc4N3C2)cc1`, for which the growth is 105%.
